Bioassay records as filed in PubChem BioAssay.
In the library only some 12% were active in any assay of this set; here they are far more common.
Lassa entry inh = Lassa virus entry inhibition | Lassa virus pseudotype entry inhibition, cell reporter | Potency, µM (doses to about 37.9 µM), actives largely listed as inhibitors | actives 1.2% (n = 300,000) | AID 540256; calls by dose curve; tested in HEK293 cells; note: nearly all actives have a fitted effect of over 50% in size
CHX counter = counter-screen hit for Shiga toxin inhibitors, cycloheximide; cell reporter, cycloheximide protein synthesis inhibition counterscreen; max response, %; actives 12% (n = 300,000); AID 2314; in the data active = max response mostly above about 13%, no sharp cut-off; inactive = mostly below about 14%; note: read at 38.3 µM for the half of the compounds with a filed dose
Shiga inhibitor = inhibitors of Shiga toxin in Vero cells; Vero cells, Shiga toxin protein synthesis inhibition reporter; AID 2315; actives 9.2% (n = 290,000); inhibition, % at 38.7 µM; in the data active = inhibition mostly above about 28%, no sharp cut-off; inactive = mostly below about 43%
Marburg entry inh = blocks Marburg virus binding to or entry into cells; actives 1.8% (n = 300,000); AID 540276; Marburg virus pseudotyped entry inhibition, cell reporter; Potency, µM (top dose mostly 37.8 µM), usual class: inhibitors; calls by dose curve; tested in HEK293 cells
A number is an active result; n = inactive; u = inconclusive; x = not tested or not shown; ! = a repeat was not active.

SMILES | Lassa entry inh | CHX counter | Shiga inhibitor | Marburg entry inh
Cc1cc2oc(=O)cc(C)c2cc1NC(=O)CCl | u | 30 | n | u
COc1ccc(COc2cccnc2N)cc1 | x | 35.3 | 56.4 | x
c1ccc(-c2onc3c2CCCC3)cc1 | n | 16 | 71 | n
CC(=O)OCON[N+]([O-])=NC(C)C | x | n | n | x
CCn1c(-c2cc(Br)cc(OC)c2O)nc2cc(S(=O)(=O)N(C)C)ccc21 | n | n | n | u
O=C(CNS(=O)(=O)c1ccc2ccccc2c1)OCc1csc(-c2ccccc2)n1 | n | 20 | n | n
O=C(CNC(=O)c1ccccc1F)OCc1nc2ccccc2s1 | u | n | 67 | u
COc1cc(OC)nc(NC(=O)CSc2nc3ccccc3o2)n1 | n | n | n | n
CCCCCN(C(=O)CCC(=O)OC(C)C(=O)c1ccc(Cl)cc1)c1c(N)n(CCCC)c(=O)[nH]c1=O (configuration not stated) | n | x | x | n
COc1ccc2oc(C(=O)OCC(=O)N3C(C)CCCC3C)c(C)c2c1 (configuration not stated) | n | 37 | 63 | n
CCOC(=O)c1cc(-c2csc(COc3ccc(Cl)cc3)n2)on1 | n | n | n | n
CCOC(=O)C1CCCN(S(=O)(=O)c2cccc3cccnc23)C1 (configuration not stated) | n | n | n | n
COc1cc(OC)cc(C(=O)Nc2ccc(NC(=O)c3ccco3)c(C)c2)c1 | n | n | n | u
Cc1cc(C)n(-c2ccc(NC(=O)C3CCCCN3Cc3cccc4c3OCO4)cc2)n1 (configuration not stated) | n | n | n | u
O=c1cc(O)sc2ccccc12 | n | n | n | n
COc1ccc(COC(=O)CCS(=O)(=O)c2ccc(C)cc2)cc1F | n | x | x | u
O=C(NCc1ccc(Cl)cc1Cl)c1cccc(N2CCCS2(=O)=O)c1 | n | x | x | n
COc1cccc(-n2nnnc2SCC(=O)NC2CCCCC2)c1 | n | 34.3 | n | n
O=C(C=Cc1ccc2c(c1)OCO2)c1ccc(F)cc1 | x | x | x | n
COc1ccccc1C1N(c2ccc(Cl)cc2)C(=O)C2CCCN21 (configuration not stated) | u | n | n | 4.6µM
CCN(CC)CCNc1nc(SC)nc2sc3c(c12)CCN(C)C3 | u | n | n | 7.1µM
CC1=C(C(=O)Nc2ccccn2)C(c2ccccc2)n2ncnc2N1 (configuration not stated) | n | 15.1 | n | n
CCN(CC)C(=O)C(=O)c1cccn1-c1cccc(OC)c1C#N | x | n | n | x
COc1ccccc1NC(=O)c1nnn(Cc2ccccc2)c1NC(=O)C(F)(F)F | n | n | n | u
CC(C)N1CN=C(Nc2nc3ccccc3o2)NC1 | n | 37 | 37 | u
SMILES | Lassa entry inh | CHX counter | Shiga inhibitor | Marburg entry inh
O=C(Nc1ccccc1)O[C@@H]1C[C@H]2CCC(=O)N3CC[C@@H](C1)[C@@H]23 | x | 31.1 | 38.2 | x
O=C(Nc1cc(C(F)(F)F)ccc1Cl)C(Sc1nnc(-c2cccs2)o1)c1ccccc1 (configuration not stated) | n | 15 | 33 | n
CCC1C(c2cc(OC)c(OC)c(OC)c2)c2cc3c(cc2OC1N1CCCC1)OCO3 (configuration not stated) | 8.9µM | x | x | u
CC/C(=N\Nc1ccccc1[N+](=O)[O-])c1ccc(O)cc1 | u | 23 | 58 | u
CC(=O)Nc1ccc(NC(=O)c2ccc(Cl)nc2)cc1 | x | n | n | x
O=C(Nc1onc2c1CCCC2)c1ccc(Cl)cc1 | n | x | x | u
Cc1ccc(-c2cc(C(F)(F)F)n3ncc(-c4ccc(Cl)cc4)c3n2)cc1 | n | x | x | n
COc1ccc(/C=N/NC(=O)c2nonc2C)cc1 | n | 44.2 | 62.3 | n
CCC(C)C(NC(=O)OC(C)(C)C)C(=O)NC1COC2CC(n3cc(F)c(=O)[nH]c3=O)OC12 (configuration not stated) | x | n | n | x
Cc1cccc(C(=O)Nc2ccc(S(=O)(=O)N3CCC(c4nc5ccccc5s4)CC3)cc2)c1 | n | x | x | n
O=C1CNC(=O)/C(=C/c2cccs2)N1 | n | n | n | u
O=C(O)/C=C/C(=O)Nc1ccc(Cl)c(C(=O)O)c1 | n | 19 | 51 | n
CC(C)OC(=O)c1cc(NC(=O)c2nn(C)cc2Br)cc(C(=O)OC(C)C)c1 | 5.17µM | n | n | u
COc1cc(-c2oc3cc(O)cc(O)c3c(=O)c2O)ccc1O | x | 48.4! | 48.7 | x
CC1=CN2C(=N)/C(=C/c3ccc([N+](=O)[O-])o3)C(=O)N=C2S1 | n | n | n | u
